Assay outcomes deposited in PubChem BioAssay by several laboratories.
Mcl1 Noxa PPI – Mcl-1/Noxa interaction inhibition | TR-FRET Mcl-1/Noxa peptide binding, 2 h | inhibition, % at 21.7 µM | 220,000 tested, 1.5% active | AID 1022;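 active = compounds that cut the protein-peptide binding signal by more than 50% relative to plate controls in a single-dose test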;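 note: His-tagged Mcl-1 with rhodamine Noxa BH3 peptide and terbium anti-His antibody; 0% = Mcl-1 plus Noxa peptide wells and 100% = peptide-only wells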
Target sequence (Q07820 whole entry, looked up): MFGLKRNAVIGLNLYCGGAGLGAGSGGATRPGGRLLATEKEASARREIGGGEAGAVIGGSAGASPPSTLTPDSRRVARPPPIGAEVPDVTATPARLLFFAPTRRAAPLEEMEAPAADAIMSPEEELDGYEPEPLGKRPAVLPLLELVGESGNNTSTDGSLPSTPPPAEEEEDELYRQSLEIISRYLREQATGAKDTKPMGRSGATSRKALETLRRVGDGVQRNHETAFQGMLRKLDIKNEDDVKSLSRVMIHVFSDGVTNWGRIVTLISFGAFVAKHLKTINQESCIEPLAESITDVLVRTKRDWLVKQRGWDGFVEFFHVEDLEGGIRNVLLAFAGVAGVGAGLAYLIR
14-3-3 Bad PPI – disrupts binding of bovine 14-3-3 zeta to phospho-Bad peptide | TR-FRET 14-3-3zeta/Dy647-pBad peptide displacement, 1 h | P63103 | 220,000 tested, 0.71% active | inhibition, % at 21.7 µM;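 active = inhibition above about 70%, limit read from the data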;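 note: 0% = full 14-3-3 plus peptide FRET controls and 100% = background without 14-3-3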
Target sequence (P63103 whole entry, looked up): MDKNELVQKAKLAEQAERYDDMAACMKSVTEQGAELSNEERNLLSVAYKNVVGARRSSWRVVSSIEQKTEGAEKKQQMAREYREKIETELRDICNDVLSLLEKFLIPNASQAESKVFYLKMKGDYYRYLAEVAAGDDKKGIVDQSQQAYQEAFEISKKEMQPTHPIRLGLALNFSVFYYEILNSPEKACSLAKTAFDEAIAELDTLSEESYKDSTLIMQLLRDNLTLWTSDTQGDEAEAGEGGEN
MCL1 BIM primary – inhibitors of human MCL1 binding to BIM-BH3 peptide; inhibition, % at 10.9 µM; 320,000 tested, 0.68% active; AID 2057; GST-MCL1 / FITC-Bim-BH3 fluorescence polarization;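 active = inhibition above the mean inhibition of all tested compounds plus 3 SD, set per campaign, cut at about 40% in these data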;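 note: 0% = DMSO wells and 100% = unlabeled Bim-BH3 peptide control; higher means more loss of mP so more displacement of Bim peptide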
Bim-Mcl-1 – disrupts Bim peptide binding to human Mcl-1 | Q07820 | Bead-based flow cytometry, Bim peptide-Mcl-1 binding | 190,000 tested, 0.1% active | inhibition, % at 10 µM; in the data active = inhibition above about 40%;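 note: 0% = no compound tracer wells and 100% = peptide blocker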
Mcl1 Bid PPI – disrupts binding of human Mcl-1 to Bid peptide; Q07820; TR-FRET Mcl-1/Bid-Dy647 peptide binding, 1536-well; inhibition, % at 21.7 µM; 220,000 tested, 0.97% active;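 active = compounds that cut the binding signal by more than half at the single screening dose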;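 note: His-tagged Mcl-1 with europium anti-His antibody binding Bid BH3 peptide; 0% = Mcl-1 plus peptide wells and 100% = peptide-only wells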
* hit, by the source's call; nt = not tested or not shown; [ ] = dose if it differs, or a comment. Shown are actives, neighbours in structure and some others; about 2.5% of the full set was active somewhere.

SMILES | Mcl1 Noxa PPI | 14-3-3 Bad PPI | MCL1 BIM primary | Bim-Mcl-1 | Mcl1 Bid PPI
O=S(=O)(Nc1cc(Sc2cccc3cccnc23)c(O)c2ccccc12)c1ccc(F)cc1 | 51* | 23 | 23 | 1 | -28
O=C(Cc1ccccc1)Nc1cccc(S(=O)(=O)N2CCCCCC2)c1 | nt | nt | -3 | nt | nt
Cc1ccc(S(=O)(=O)N(C(=O)c2ccncc2)c2ccc(OC(=O)c3ccncc3)c3ccccc23)cc1 | 59* | 19 | -2 | -9 | -38
Cc1cc(C)n2c(SCC(=O)NC3CCCCC3C)nnc2n1 (stereo not given) | 9 | 5 | -5 | -1 | 3
COC(=O)c1[nH]c2ccc(Cl)cc2c1NC(=O)Oc1ccccc1 | 51* | 2 | 0 | -6 | -45
Cn1c(SCCCC(=O)c2ccc(F)cc2)nnc1-c1ccncc1 | 20 | 0 | -5 | -3 | -4
CCCCN(CC)C(=O)c1cc2cc3ccc(OC)cc3nc2o1 | 3 | 1 | 4 | -2 | -16
Cn1nc(SCC(=O)O)sc1=S | -13 | 31 | 0 | -1 | 64*
COc1ccc2c(c1)nc(SCC(=O)C(C)(C)C)n2C | 17 | 73* | -5 | -4 | 6
COc1ccccc1CCc1nnc(CCC(=O)NC(C)Cc2cccnc2)o1 (stereo not given) | 9 | 0 | 12 | 0 | 83*
O=C(CSc1nc2cc(Cl)c(Cl)cc2[nH]1)c1ccc2c(c1)OCO2 | 57* | -7 | -12 | nt | 16
CCN1CCN(C(c2cccs2)C(C)NC(=O)c2cccc(OC)c2)CC1 (stereo not given) | nt | nt | 6 | nt | nt
COc1ccccc1C1C([N+](=O)[O-])=CC([N+](=O)[O-])=CN1C (stereo not given) | 11 | -7 | -35 | -2 | -45
CC(=O)NS(=O)(=O)c1ccc(NC(=O)c2cccc(S(=O)(=O)N3CCc4ccccc43)c2)cc1 | 10 | -16 | 4 | -5 | 2
COc1cccc(NS(=O)(=O)c2ccc3c(c2)CCCN3C(C)=O)c1 | -2 | -3 | -4 | 0 | -6
CN(C)c1ccc(Nc2nc(N)c([N+](=O)[O-])c(N3CCOCC3)n2)cc1 | 83* | -16 | 22 | 1 | -12
CCOc1ccccc1N1CCN(S(=O)(=O)c2cccs2)CC1 | -5 | 4 | 6 | -1 | -8
CCOc1ncccc1C(=O)OCc1c(Cl)cccc1Cl | 10 | -8 | -3 | -3 | -7
Fc1ccc(COc2ccc(Br)cc2CNCc2ccncc2)cc1 | 13 | 84* | -5 | -3 | 37
O=c1/c(=C\c2cc([N+](=O)[O-])cc([N+](=O)[O-])c2O)sc2nc3ccccc3n12 | 105* | 75* | -54 | -1 | 91*
N#Cc1ccsc1NC(=O)c1ccc(Cl)c([N+](=O)[O-])c1 | 23 | -3 | -14 | nt | 4
CCN1C(=O)N(C(C)=O)C2C1N(C(C)=O)C(=O)N2C(C)=O (stereo not given) | -1 | -8 | -1 | -1 | 53*
O=C(COC(=O)C1CC(=O)N(Cc2ccco2)C1)c1ccc(OC(=O)c2ccco2)cc1 (stereo not given) | 55* | 4 | 26 | -4 | -9
COc1ccc2cc(C)c3nnc(SCC(=O)Nc4nc(-c5ccc(F)cc5)cs4)n3c2c1 | -32 | 86* | 1 | -5 | 45
O=C(O)[C@@H](c1ccccc1)N1Cc2ccccc2C1=O | 16 | 92* | -3 | 0 | 98*
SMILES | Mcl1 Noxa PPI | 14-3-3 Bad PPI | MCL1 BIM primary | Bim-Mcl-1 | Mcl1 Bid PPI
O=C(COC(=O)c1ccccc1)NCc1ccco1 | 43 | -1 | 15 | 0 | -18
Cc1ccc(S(=O)(=O)NCC(=O)OCC(=O)Nc2ncc(Cl)cc2Cl)cc1 | 28 | 0 | 13 | -3 | -19
CCCn1c(O)c(N=NC(=O)CNC(=O)/C=C/c2ccc(OC)cc2)c2ccccc21 | nt | nt | 2 | nt | nt
CCOC(=O)c1sc(NC(=O)c2cc(-c3cccc(O)c3)on2)c(C(=O)OCC)c1C | 17 | 10 | 0 | -3 | -2
Cc1occc1C(=O)N/N=C/C1=C(N2CCOCC2)C(=C\c2ccc(Cl)cc2)/CC1 | 8 | -3 | 11 | -3 | -69
CCCCCCCCCCCCCCCC[n+]1cccc(C(=O)N(CC)CC)c1 | 3 | 98*[fluorescence artefact?] | 13 | -4 | 24
CCN(CC)c1ccc(NC(=O)/C=C\c2ccccc2Cl)cc1 | 91* | 8 | 9 | 0 | 29
Cc1ccc(CNC(=O)Cc2ccc(-n3cccc3)cc2)cc1 | 16 | -13 | -6 | -2 | -13
Cc1ccc(CN2CCN(CC3CC4C=CC3C4)CC2)cc1 (stereo not given) | 13 | 72* | 0 | 0 | 44
COc1ccc(C(=O)Nc2ccc(NC(C)=O)cc2)cc1S(=O)(=O)N1CCCC1 | nt | nt | -4 | nt | nt
O=C(/C=C/c1ccc(O)c(O)c1)O[C@H](Cc1ccc(O)c(O)c1)C(=O)O | 93* | 61 | nt | nt | -105
COc1ccc(C)cc1NC(=O)C(OC(=O)Cn1cnc2c1c(=O)n(C)c(=O)n2C)c1ccccc1 (stereo not given) | nt | nt | -1 | nt | nt
Oc1ccc2ccccc2c1N=Nc1ccccn1 | 0 | -12 | 8 | -6 | 2
COc1cccc(/C=N/Nc2ccc([N+](=O)[O-])cc2)c1O | nt | nt | -47 | nt | nt
O=C(/C=C/c1ccc(-c2ccccc2[N+](=O)[O-])o1)c1ccco1 | 66* | 4 | 32 | 2 | -58
OCCN1CCN(C(c2cccs2)c2ccc3cccnc3c2O)CC1 (stereo not given) | 95* | 67 | nt | 4 | 82*
CC(=O)Nc1sc(N/N=C\c2ccccc2)nc1-c1cccs1 | 55* | -8 | -13 | -37 | -38
CN(C)c1ccc(NC(=O)CSc2nnc(C3CCCCC3)n2N)cc1 | nt | nt | 1 | nt | nt
CC1=C(C#N)C(=O)N(C2CCS(=O)(=O)C2)C(=O)/C1=C\c1ccc(C)o1 (stereo not given) | 93* | 20 | 52* | nt | 4
CC(OC(=O)c1cccc(N2C(=O)c3ccccc3C2=O)c1)C(=O)Nc1ccc(N(C)C)cc1 (stereo not given) | 76* | 11 | 12 | -4 | 40
O=C(NC1CCCCCCC1)c1ccc(Br)cc1 | nt | nt | 52* | nt | nt
CC(=O)NNC(=O)c1sc(=S)n2c1[nH]c(=O)c1sccc12 | 68* | -6 | 26 | -7 | -20
Cc1ccc(Cn2c(SCC(=O)N/N=C/c3ccc(C)o3)nc3ccccc32)cc1 | 23 | 11 | 0 | -2 | 52*
CCN1CCN(CC(=O)c2c[nH]c3ccc(C)cc23)CC1 | 16 | -6 | -4 | 59* | 0
O=C(Nc1ccc2nsnc2c1)c1cccs1 | -9 | -9 | 1 | -2 | -25
CC1CCCCN1C(=O)C1CCN(S(=O)(=O)c2ccc(-n3cnnn3)cc2)CC1 (stereo not given) | nt | nt | 4 | nt | nt
CC(C)(Oc1ccc(Br)cc1Cl)C(=O)Nc1ccon1 | nt | nt | 7 | nt | nt
